An excerpt weighted towards active compounds, which were near 11% of everything screened.
HP1b binding inh = HTS for Inhibitors of HP1-beta Chromodomain Interactions with Methylated Histone Tails. Potency, µM (doses to about 114 µM), without a hit: at the top dose activity change, negative = inhibition, usual class: inhibitors. Chromobox protein homolog 1 (Homo sapiens), P83916. 390,000 compounds, 0.56% hits. AlphaScreen HP1-beta / biotin-H3K9me3 peptide binding; further: nearly all actives have a fitted effect of over 70% in size
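HP1-beta protein (50 nM final) preincubated 30 min at room temperature with biotinylated H3(1-18)K9me3 peptide (50 nM) in PBS pH 7.4, 0.01% Tween-20, then compound added for 30 min. AlphaScreen streptavidin donor/nickel chelate acceptor beads (10 ug/mL final), 30 min dark, luminescence read.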
JMJD2A Tudor inh = qHTS Assay for Inhibitors of JMJD2A-Tudor Domain; Lysine-specific demethylase 4A (Homo sapiens), O75164; AlphaScreen JMJD2A-Tudor / H3K4me3 peptide binding; Potency, µM (doses to about 114 µM), for inactives: at the top dose activity change, negative = inhibition, actives largely listed as inhibitors; 390,000 compounds, 4.4% hits; further: on the % scale 0 is the no-effect control and ±100 the full control effect; nearly all actives have a fitted effect of over 50% in size
G9a block = qHTS Assay for Inhibitors of Histone Lysine Methyltransferase G9a; Histone-lysine N-methyltransferase EHMT2 (Homo sapiens), Q96KQ7; Potency, µM (highest dose often 102 µM), for inactives: at the top dose activity, negative = inhibition, usual class: inhibitors; G9a H3K9 monomethylation, AlphaScreen, 2 h; 350,000 compounds, 8.8% hits; AID 504332, 2011; further: on the % scale 0 is the no-effect control and ±100 the full control effect; nearly all actives have a fitted effect of over 75% in size
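Step 1: enzyme (final 20 nM) with compound, 15 min RT. Step 2: substrate peptide 500 nM and SAM 20 uM, 2 h RT. Step 3: anti-H3K9me1 antibody and AlphaScreen beads, 10 min, then plate read.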
L3MBTL1 block = qHTS Assay for the Inhibitors of L3MBTL1; AID 485360, 2010; AlphaScreen L3MBTL1–H3K9me1 peptide binding; 230,000 compounds, 0.66% hits; Potency, µM (titrated, usually from 57.1 µM), for the others: top-dose activity, negative = inhibition, most hits filed as inhibitors; Lethal(3)malignant brain tumor-like protein 1 (Homo sapiens), Q9Y468; further: on the % scale 0 is the no-effect control and ±100 the full control effect; nearly all actives have a fitted effect of over 60% in size
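L3MBTL1 (50 nM) pre-complexed 30 min with biotinylated H3(1-15)K9me1 peptide (75 nM), then compounds added for 30 min at room temperature; AlphaScreen streptavidin donor/nickel chelate acceptor beads (10 ug/mL final) read after 30 min dark incubation.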
BAZ2B inh = qHTS Assay for Inhibitors of BAZ2B | AID 504333, 2011 | Potency, µM (top dose mostly 114 µM), inactives show at the highest dose activity change, negative = inhibition, most hits filed as inhibitors | Bromodomain adjacent to zinc finger domain protein 2B (Homo sapiens), Q9UIF8 | AlphaScreen BAZ2B-H3K14Ac peptide displacement | 360,000 compounds, 4.4% hits; further: on the % scale 0 is the no-effect control and ±100 the full control effect; nearly all actives have a fitted effect of over 60% in size
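In this displacement format the biotinylated H3(5-23) peptide acetylated at Lys14 serves as ligand at 50 nM, with BAZ2B at 50 nM in PBS pH 7.4 containing 0.01% Tween-20. Donor and acceptor beads are 10 ug/mL final.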
Active calls of the source: *; u = inconclusive; x = no result given; [ ] = remark or other dose. The call rests on the fitted dose curve; in most records, active means well fitted inhibition curve with a large enough effect; inconclusive means small, poorly fitted or top-dose-only effect; inactive means no such curve, though single readings can be large or run the other way. Potency means the concentration at half of the fitted maximal effect.

SMILES	HP1b binding inh	JMJD2A Tudor inh	G9a block	L3MBTL1 block	BAZ2B inh
Cc1cc(-c2csc(N)n2)c(C)n1-c1ccc(Cl)c(Cl)c1	u	56µM*	20µM*	-9%	u
CCC(C)N(C(=O)c1csnn1)C(C(=O)NC1CCCC1)c1ccccc1F (centres undefined)	18%	-2%	24%	x	-4%
OCC1CCCN(C(=S)Nc2ccc(OC(F)F)cc2)C1 (centres undefined)	34%	-2%	16%	-3%	-6%
COC(=O)C(CC(=O)c1ccc(C)cc1)n1nc(C)cc1C (centres undefined)	46%	1%	79µM*	2%	-28%
COc1cc(-c2nn3c(-c4ccco4)nnc3s2)cc(OC)c1OC	x	x	22%	-3%	6%
COc1cc2nc(/C=C/c3ccc(N(C)C)cc3)sc2cc1SC	u	25µM*	u	u	22µM*
COCCNC(=S)N=Nc1c(O)[nH]c2ccc([N+](=O)[O-])cc12	14%	25µM*	x	-12%	-4%
Nc1ccccc1C(=O)NNc1c2ccccc2nc2ccccc12	18µM*	32µM*	18µM*	u	28µM*
CCOC(=O)C1=C(C)N=c2sc(=C(C)C)c(=O)n2C1c1ccc(N(C)C)cc1 (centres undefined)	-9%	89µM*	x	x	x
O=C(O)c1cc(-c2ccc(/C=C3/SC(=S)N(Cc4ccccc4)C3=O)o2)ccc1Cl	u	56µM*	13µM*	x	u
COC(=O)C1=C(C)N(C)C(=O)/C1=C\c1ccco1	-7%	-22%	-8%[59 µM]	-7%	u
COc1ccc2c(C)c(CCC(=O)NCCc3ccccc3OC)c(=O)oc2c1	11%	-24%	4%[59 µM]	x	-2%
Cc1ccccc1NC(=O)C1CCC(CNS(=O)(=O)c2ccc3c(c2)C(C)(C)C(=O)N3C)CC1 (centres undefined)	39%	6%	-1%[59 µM]	x	-4%
Nc1nc(CN2CCN(c3ccccc3)CC2)nc(N2CCCc3ccccc32)n1	-6%	50µM*	50µM*	-26%	u
O=C(COC(=O)/C=C/c1cccc(F)c1)Nc1ncccn1	-5%	u	71µM*	x	56µM*
COc1ccc(Cl)cc1-c1csc(N)n1	-14%	-23%	-7%[0.501 µM]	-9%	-13%
Cc1ccc(-c2noc(-c3nnn(CC(=O)Nc4cccc(C(F)(F)F)c4)c3N)n2)cc1	57%	-9%	u	x	-30%
O=C(NCc1cccc(F)c1)C1CCN(c2nc3ccccc3nc2C(F)(F)F)CC1	16%	-5%	-1%[59 µM]	x	0%
CCOc1ccccc1-c1nc(C(N)=O)c2c(n1)n(-c1ccc3c(c1)OCO3)c(=O)n2C	18%[57 µM]	-16%	21%[59 µM]	x	1%
c1coc(CNc2nc3ccccc3s2)c1	6%	-19%	17%[2.33 µM]	x	-14%
O=S(=O)(Nc1ccc(O)c(Sc2nc3ccccc3s2)c1)c1cc(Cl)ccc1Cl	-2%	u	11µM*	x	u
COc1ccc(N2C3=C(CC4=C2CC(C)(C)CC4=O)C(=O)CC(C)(C)C3)cc1	-5%	u	u	2%	0%
Cn1c(=O)n(CCOc2ccc([N+](=O)[O-])cc2)c2ccccc21	14%	-18%	-7%[12.7 µM]	3%	-8%
CC[C@@]12CCCN3CCc4c(n(c5ccccc45)[C@](O)(C(=O)OC)C1)C32 (some centres undefined)	x	x	-26%[2.33 µM]	x	x
CCOC(=O)Cc1csc(NC(=O)CSc2nc(C)cc(C)n2)n1	17%	-13%	x	-2%	x
SMILES	HP1b binding inh	JMJD2A Tudor inh	G9a block	L3MBTL1 block	BAZ2B inh
CCc1ccc(NC(=O)CN2CCN(C3CCCCC3)C(=O)C2=O)cc1	17%	-8%	0%[12.7 µM]	x	-17%
O=C(CN1CCCCCC1)N/N=C/c1cccc(Cl)c1	4%	79µM*	u	5%	50µM*
COc1cccc(Cn2cnc3c(NS(=O)(=O)c4ccc(Cl)cc4Cl)c(C)c(C)cc32)c1	24%	-30%	x	-2%	-5%
COc1ccc(-n2c(/C=C/c3ccccc3F)nc3cc(OC)c(OC)cc3c2=O)cc1Cl	7%	-16%	-3%[59 µM]	x	2%
CCOc1ccc2nc(SCC(=O)NCc3ccccc3)[nH]c2c1	24%	-5%	-8%[0.501 µM]	-4%[2.29 µM]	6%
Cc1ccc(CN2CCNC(=O)C2CC(=O)N(C)CCc2ccccc2)cc1 (centres undefined)	33%	-8%	-1%	0%	-1%
Cc1nnc(SCC(=O)Nc2sc3c(c2C#N)CCCCC3)n1N	-13%	-14%	14µM*	x	-23%
O=C1CN(S(=O)(=O)c2c(F)cccc2F)CCN1S(=O)(=O)c1ccc2c(c1)OCCO2	x	-5%	x	x	x
N#Cc1c(-n2ncnc2-c2ccccc2Cl)sc2c1CCCCC2	-19%	-36%	-38%[59 µM]	x	-26%
CC(C)Oc1ccc(CNS(=O)(=O)c2ccc(-c3cc(C(F)(F)F)on3)s2)cc1	16%	-14%	0%[59 µM]	x	2%
O=C(Cn1cc(SCc2ccc(C(F)(F)F)cc2)c2ccccc21)N1CCCC1	42%	4%	-4%[59 µM]	x	-16%
CCSC1=N/C(=C\c2ccc(C)s2)C(=O)S1	25%	-5%	u	-3%	-30%
CN1C2CCC1/C(=C\c1ccccc1F)C(=O)/C2=C/c1ccccc1F	-10%	-20%	50µM*	8%	-34%
COc1ccc(C=C2C(=O)c3ccccc3C2=O)cc1O	u	u	13µM*	x	10µM*
COc1ccc(N2CCN(CCCNC(=O)c3cnn(-c4ccc(C)cc4)c3-n3cccc3)CC2)cc1	2%	u	u	x	u
CC(C)(C)c1ccc(/C=N/NC(=S)NCc2ccccc2)cc1	24%	-14%	24%[59 µM]	-4%	0%
Cc1cc(O)c(C(C)C)cc1NC(=O)Nc1cc(Cl)ccc1Cl	u	45µM*	x	x	x
COc1ccc(NC(=O)C2CCCN2S(=O)(=O)c2ccc(Cl)cc2)cc1 (centres undefined)	35%	9%	-38%	x	4%
O=C(CSc1ccc(-c2ccccn2)nn1)N1CCCC1	-13%	3.2µM*	3.5µM*	x	7.1µM*
Cc1cc(C(=S)N2CCOCC2)c(C)n1-c1ccc(Cl)cc1	45µM*	28µM*	3.2µM*	-20%	50µM*
Cc1nn(-c2ccccc2)c2c1C(c1ccccc1)C(C#N)=C(N)O2 (centres undefined)	-8%	-15%[11.4 µM]	u	-6%	u
Cc1[nH][nH]c(=O)c1C(c1cc2c(cc1Br)OCO2)c1c(C)[nH][nH]c1=O	27%	-2%[11.4 µM]	50µM*	x	-4%
CCOC(=O)C1=C(COC(=O)COc2ccc(Br)cc2)NC(=O)NC1C (centres undefined)	10%	-10%	-49%	-9%	5%
